Measured values taken from ChEMBL document CHEMBL5308504, “Tm Shift (DSF) assay results for EUbOPEN Chemogenomics Library” (2023).

Experiments:
Settings in all cases: Compound concentration 20.0 uM, Protein concentration 2.0 uM, Result type QC Liability
[1] = molecular target: Tyrosine-protein kinase ABL1 (Homo sapiens) (UniProt P00519)
[2] = molecular target: Cyclin-dependent kinase 2 (Homo sapiens) (UniProt P24941)
[3] = molecular target: Casein kinase I isoform delta (Homo sapiens) (UniProt P48730)
[4] = molecular target: Glycogen synthase kinase-3 beta (Homo sapiens) (UniProt P49841)
[5] = molecular target: Mitogen-activated protein kinase 1 (Homo sapiens) (UniProt P28482)
[6] = molecular target: T1, Aurora kinase A (Homo sapiens) (UniProt O14965)
T1 sequence (whole entry): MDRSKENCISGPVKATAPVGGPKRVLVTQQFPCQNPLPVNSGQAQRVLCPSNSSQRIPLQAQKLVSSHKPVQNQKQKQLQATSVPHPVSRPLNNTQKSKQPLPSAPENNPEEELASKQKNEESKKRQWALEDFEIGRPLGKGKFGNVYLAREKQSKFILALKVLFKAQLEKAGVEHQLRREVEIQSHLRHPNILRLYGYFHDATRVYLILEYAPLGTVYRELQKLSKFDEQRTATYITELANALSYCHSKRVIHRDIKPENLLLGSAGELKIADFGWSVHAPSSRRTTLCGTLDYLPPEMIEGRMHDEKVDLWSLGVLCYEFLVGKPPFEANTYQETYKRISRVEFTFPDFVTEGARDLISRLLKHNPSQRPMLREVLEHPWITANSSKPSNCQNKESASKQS

Sequence of Glycogen synthase kinase-3 beta (Homo sapiens) (P49841 whole entry, looked up): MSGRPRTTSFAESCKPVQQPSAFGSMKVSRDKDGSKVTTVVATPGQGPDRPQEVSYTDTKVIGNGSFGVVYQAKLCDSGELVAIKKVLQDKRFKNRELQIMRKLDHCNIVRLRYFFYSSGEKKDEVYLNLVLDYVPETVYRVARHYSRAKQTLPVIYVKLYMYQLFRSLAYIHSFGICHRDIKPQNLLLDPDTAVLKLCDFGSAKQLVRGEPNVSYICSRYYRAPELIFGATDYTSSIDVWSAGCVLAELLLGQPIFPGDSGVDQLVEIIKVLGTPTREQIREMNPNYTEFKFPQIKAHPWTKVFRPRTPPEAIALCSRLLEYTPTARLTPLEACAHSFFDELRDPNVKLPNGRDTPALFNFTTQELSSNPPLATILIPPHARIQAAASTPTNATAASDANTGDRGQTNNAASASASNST
Sequence of Tyrosine-protein kinase ABL1 (Homo sapiens) (P00519 whole entry): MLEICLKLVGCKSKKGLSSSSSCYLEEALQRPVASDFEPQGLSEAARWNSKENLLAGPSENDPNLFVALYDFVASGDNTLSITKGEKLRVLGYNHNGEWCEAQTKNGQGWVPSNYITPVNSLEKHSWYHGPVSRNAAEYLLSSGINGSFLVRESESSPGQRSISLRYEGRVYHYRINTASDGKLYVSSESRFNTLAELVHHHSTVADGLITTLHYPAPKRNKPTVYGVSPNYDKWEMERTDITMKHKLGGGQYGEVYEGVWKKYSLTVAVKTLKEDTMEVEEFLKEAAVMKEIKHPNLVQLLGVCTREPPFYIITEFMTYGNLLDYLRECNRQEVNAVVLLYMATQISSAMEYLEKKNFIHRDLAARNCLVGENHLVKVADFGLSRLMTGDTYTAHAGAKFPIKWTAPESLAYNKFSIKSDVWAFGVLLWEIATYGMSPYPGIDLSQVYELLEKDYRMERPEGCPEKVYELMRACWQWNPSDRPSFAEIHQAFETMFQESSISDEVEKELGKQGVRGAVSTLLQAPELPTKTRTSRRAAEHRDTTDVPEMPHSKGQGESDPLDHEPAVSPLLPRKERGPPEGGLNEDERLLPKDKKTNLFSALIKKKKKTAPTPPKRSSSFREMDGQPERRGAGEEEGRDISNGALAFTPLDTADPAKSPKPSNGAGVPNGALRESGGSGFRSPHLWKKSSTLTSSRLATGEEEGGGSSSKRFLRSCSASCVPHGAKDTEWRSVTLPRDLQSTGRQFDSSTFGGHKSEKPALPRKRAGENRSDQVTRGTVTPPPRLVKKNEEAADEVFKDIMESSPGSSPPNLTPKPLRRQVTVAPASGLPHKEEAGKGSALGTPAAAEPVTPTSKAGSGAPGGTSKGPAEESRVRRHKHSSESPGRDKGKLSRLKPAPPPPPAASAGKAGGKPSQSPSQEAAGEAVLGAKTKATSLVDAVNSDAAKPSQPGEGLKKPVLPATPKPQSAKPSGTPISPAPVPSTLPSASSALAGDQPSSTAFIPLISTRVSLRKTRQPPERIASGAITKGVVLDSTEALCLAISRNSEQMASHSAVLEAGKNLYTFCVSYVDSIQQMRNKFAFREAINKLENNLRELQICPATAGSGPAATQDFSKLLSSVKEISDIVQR
Sequence of Casein kinase I isoform delta (Homo sapiens) (P48730 whole entry, looked up, canonical isoform): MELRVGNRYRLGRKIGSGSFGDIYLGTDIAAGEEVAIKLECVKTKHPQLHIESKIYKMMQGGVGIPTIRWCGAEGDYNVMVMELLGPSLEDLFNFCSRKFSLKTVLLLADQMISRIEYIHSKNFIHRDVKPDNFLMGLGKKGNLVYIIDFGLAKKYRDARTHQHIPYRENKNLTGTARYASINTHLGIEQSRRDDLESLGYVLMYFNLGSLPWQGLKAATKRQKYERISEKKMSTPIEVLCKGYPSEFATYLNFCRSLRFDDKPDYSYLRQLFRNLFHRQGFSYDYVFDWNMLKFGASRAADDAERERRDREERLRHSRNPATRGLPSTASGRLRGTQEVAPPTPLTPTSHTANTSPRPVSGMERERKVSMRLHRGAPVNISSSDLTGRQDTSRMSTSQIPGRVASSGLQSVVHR
Sequence of Mitogen-activated protein kinase 1 (Homo sapiens) (P28482 whole entry): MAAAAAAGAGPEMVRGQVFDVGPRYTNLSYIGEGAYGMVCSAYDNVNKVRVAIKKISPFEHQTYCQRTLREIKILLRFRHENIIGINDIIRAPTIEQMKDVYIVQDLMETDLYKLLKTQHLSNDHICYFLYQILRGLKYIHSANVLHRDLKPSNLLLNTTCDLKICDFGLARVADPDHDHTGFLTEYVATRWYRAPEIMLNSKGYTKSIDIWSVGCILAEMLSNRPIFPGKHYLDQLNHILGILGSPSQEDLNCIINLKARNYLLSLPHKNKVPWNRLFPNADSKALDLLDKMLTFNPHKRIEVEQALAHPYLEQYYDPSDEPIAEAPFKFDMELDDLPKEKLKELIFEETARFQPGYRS

| Structure (SMILES) | ΔTm [1] [°C] | ΔTm [2] [°C] | ΔTm [3] [°C] | ΔTm [4] [°C] | ΔTm [5] [°C] | ΔTm [6] [°C] |
| --- | --- | --- | --- | --- | --- | --- |
| CC(=O)O[C@H]1C(=O)[C@@]2(C)[C@H]([C@H](OC(=O)c3ccccc3)[C@]3(O)C[C@H](OC(=O)[C@H](O)[C@@H](NC(=O)c4ccccc4)c4ccccc4)C(C)=C1C3(C)C)[C@]1(OC(C)=O)CO[C@@H]1C[C@@H]2O | 0.38 | 0.99 | -0.22 | -0.02 | 0.57 | -0.14 |
| Cc1cc(CN)cc(C)c1-c1ncn(C)c1-c1cncn1C | 0.16 | -0.16 | 0.37 | 0.19 | 0.11 | -0.37 |
| N#Cc1cccc(-c2c[nH]c3ncnc(N4CCOCC4)c23)c1 | 1.39 | 1.88 | 0.56 | 4.32 | 0.64 | 4.35 |
| COc1ccccc1Nc1nc(-c2nn(Cc3c(F)cc(OCCCO)cc3F)c3ccccc23)ncc1OC | 0.26 | -0.43 | -0.21 | -0.64 | 0.16 | -0.7 |
| CN(C)CC#Cc1ccc2[nH]c3c(c2c1)-c1nc(N)ncc1CCC3 | 0.75 | -0.08 | 3.05 | 0.06 | 0.46 | 1.23 |
| CC(C)(C)c1cc(NC(=O)c2csc(Nc3ccc(Cl)cc3)n2)no1 | -0.19 | 0.91 | 1.05 | -2.8 | -3.27 | 1.67 |
| CC(=O)Nc1nc(C)c(S(=O)(=O)Nc2ccc(C(O)(C(F)(F)F)C(F)(F)F)cc2)s1 | 0.65 | 0.74 | 0.36 | 0.5 | 0.18 | 1.27 |
| CC#CC(=O)N1CCN(c2nc(-c3ccc(Oc4ccccc4)cc3)c(C(N)=O)s2)CC1 | -0.27 | -1.44 | -8 | -2.57 | -9.83 | -1.3 |
| COc1ccc(S(=O)(=O)N2CCOCC2)cc1Nc1ccc2c(n1)N(C1CCOCC1)[C@H](C)C(=O)N2C | -0.18 | 0.41 | -0.08 | -0.48 | -0.88 | 0.03 |
| C[C@@H]1CC(=O)N(C2CC2)N=C1c1ccc(NC(=O)N2Cc3ccncc3C2)cc1 | 0.36 | 0.35 | 0.2 | -0.86 | 0.29 | 0.22 |
| CN(C)C(=O)c1cc2cnc(Nc3ccc(N4CCN(CCCCNC(=O)COc5cccc6c5C(=O)N(C5CCC(=O)NC5=O)C6=O)CC4)cn3)nc2n1C1CCCC1 (centres undefined) | 0.61 | 0.81 | -0.24 | -0.75 | 0.11 | 4.38 |
| C[C@@H]1C[C@H](C)CN(c2ncc(Cl)c(Nc3ccc4c(c3)cc(OC(C)(C)C(=O)O)c(=O)n4C)n2)C1 | -0.58 | 0.18 | -0.08 | -1.47 | 0.14 | 0.18 |
| CC1(C)C[C@@H]1C(=O)N/C(=C\CCCCSC[C@H](N)C(=O)O)C(=O)O | 0.34 | 0.8 | -0.09 | 0.21 | -0.39 | -0.41 |
| CC(C)(O)c1cn(-c2ccc(-c3cccc(S(C)(=O)=O)c3)cc2)c(C(C)(C)c2ccccc2Cl)n1 | -1.7 | 0.08 | -0.27 | -0.99 | 0.15 | -3.66 |
| Cc1ncc(C(=O)Nc2cc(C(C)(C)C)on2)cc1-n1cc(-c2cnn(C)c2C)nn1 | 9.67 | 0.45 | 2.28 | -0.79 | 0.26 | -0.09 |
| CN(C)CCCNc1ccnc(Nc2cccc(Cl)c2)n1 | 2.74 | 2.3 | 0.78 | 6.75 | 0.51 | 2.26 |
| CNc1oc(-c2cccc3ccccc23)nc1C#N | 0.54 | 0.95 | -0.04 | 0.49 | 0.02 | 0.57 |
| Cn1cc(C(=O)O)c2ccc(N3CCC(OCc4c(-c5c(Cl)cccc5Cl)noc4C4CC4)CC3)cc21 | 0.5 | 0.93 | 1.17 | 0.23 | 0.52 | -1.5 |
| CCN(C)C(=O)c1ccc2c(c1)NC(=O)/C2=C(\NC1CCN(C)CC1)c1ccccc1 | -0.14 | 0.01 | 0.23 | 2.01 | 0.03 | -0.37 |
| C[C@H](CCOc1cccc(CC(=O)O)c1)N(Cc1cccc(C(F)(F)F)c1Cl)CC(c1ccccc1)c1ccccc1 | 0.51 | 1.5 | 0.57 | -1.07 | 0.41 | -2.31 |
| CC(=O)N1CCC(c2ccc(C(=O)NC3=NCCN3)cc2C(F)(F)F)CC1 | 0.33 | 0.15 | 0.3 | -0.03 | 0.1 | -0.15 |
| COc1cc(C(=O)NCCOCCOCCOCC(=O)N[C@H](C(=O)N2C[C@H](O)C[C@H]2C(=O)NCc2ccc(-c3scnc3C)cc2)C(C)(C)C)ccc1Nc1ncc(C(F)(F)F)c(Oc2cccc3c2C(=O)CC3)n1 | -0.62 | -0.81 | 0.41 | 0 | -8.23 | 1.75 |
| Clc1cccc(Nc2nccc(NCCCN3CCOCC3)n2)c1 | 1.3 | 1.43 | 0.64 | 5.39 | 0.32 | 2.47 |
| CC(C)c1nc2c(c3c1[C@@H](c1ccc(C(F)(F)F)cc1)OC31CCOCC1)[C@@H](O)CC(C)(C)C2 | -0.41 | 0.52 | 0.25 | -1.28 | -0.13 | -0.38 |

| Structure (SMILES) | ΔTm [1] [°C] | ΔTm [2] [°C] | ΔTm [3] [°C] | ΔTm [4] [°C] | ΔTm [5] [°C] | ΔTm [6] [°C] |
| --- | --- | --- | --- | --- | --- | --- |
| CCC(=O)N[C@@H]1CC[C@H](C(=O)N(C)c2ccc(-c3nc4ccccc4o3)cc2)C1 | 0.73 | 0.64 | 0.6 | -0.1 | 0.12 | 0.03 |
| Clc1ccccc1C(c1ccccc1)(c1ccccc1)n1ccnc1 | -1.2 | -1.88 | -0.72 | -2.38 | -0.79 | -2.33 |
| CC(C=CC1=C(C)CCCC1(C)C)=CC=CC(C)=CC(=O)O | 0.39 | 0.25 | 0.93 | -0.56 | 0.1 | -3.01 |
| CC1CCN(C(=O)[C@H](CCn2cccc2C#N)NS(=O)(=O)c2cccc3[nH]ccc23)CC1 | 0.43 | 0.31 | 0.54 | 0.64 | 0.72 | -0.11 |
| COc1ccc(Br)cc1S(=O)(=O)NC(=O)/C=C/c1cc(Cl)ccc1Cc1ccc2ccccc2c1 | -0.6 | -1.22 | -6.17 | -2.44 | -4.21 | -3.37 |
| COc1ccc(COc2ccc(Cc3cnc(N)nc3N)cc2OC)cc1 | -0.19 | – | -0.66 | -0.98 | 0.25 | -0.26 |
| CC(C)(C#Cc1ccc(NC(=O)COc2ccccc2C(=O)c2ccccc2)c(Cl)c1)C(=O)O | 0.32 | -1.47 | -0.18 | 0 | -0.94 | 0.27 |
| C=CC1C[C@]1(NC(=O)[C@@H]1C[C@@H](Oc2cc(-c3csc(NC(=O)C(C)C)n3)nc3c(Br)c(OC)ccc23)CN1C(=O)[C@@H](NC(=O)OC1CCCC1)C(C)(C)C)C(=O)O (some centres undefined) | 0.33 | 0.56 | 0 | -2.17 | -1.13 | 0.81 |
| CCN(C)S(=O)(=O)Nc1cccc(-c2ccc3c(NC(=O)C4CC4)n[nH]c3c2)c1 | 4.16 | 3.52 | 0.06 | 3.82 | 0.42 | 4.06 |
| O=C(O)c1cccc(C2=C(c3cc(Cl)ccc3OCc3ccc(F)cc3F)CCC2)n1 | -0.85 | -1.05 | -0.59 | 0 | -0.17 | -0.7 |
| CCS(=O)(=O)c1cc2cc(C[C@](O)(CC(C)(C)c3ccc(F)cc3C(N)=O)C(F)(F)F)[nH]c2cn1 | 0.15 | 0.5 | 0.37 | -0.73 | 0.36 | 0.03 |
| Cc1sc(C(=O)c2cncnc2N[C@@H]2C[C@H](COS(N)(=O)=O)[C@@H](O)C2)cc1[C@@H]1NCCc2ccc(Cl)cc21 | 0.37 | 0.66 | -0.59 | 0.3 | -0.53 | -0.27 |
| COc1ccc(-c2cc3c(C)nc(N)nc3n([C@H]3CC[C@H](OCCO)CC3)c2=O)cn1 | 0.46 | 0 | -0.16 | -0.85 | 0.38 | -0.59 |
| CCN1CCN(Cc2ccc(Nc3ncc(F)c(-c4cc(F)c5nc(C)n(C(C)C)c5c4)n3)nc2)CC1 | 3.44 | – | 4.97 | 11.1 | 1.41 | 3.81 |
| COc1ccc(N(C(=O)Nc2c(C)cccc2C)c2cc(Nc3ccc(N4CCN(C)CC4)cc3)ncn2)c(OC)c1 | – | 0.7 | 2.65 | 3.75 | 0.48 | 10.1 |
| COCCCS(=O)(=O)c1cc(C)c(-c2ccc(F)c3c2CC[C@H]3Oc2ccc3c(c2)OC[C@H]3CC(=O)O)c(C)c1 | 0.43 | 0 | 0.06 | 0 | 0 | -0.86 |
| COc1cc2ncnc(Nc3cccc(O)c3)c2cc1OC | 8.2 | – | 2.54 | 3.7 | 0.61 | 2.79 |
| COc1ccc(F)c(F)c1C(=O)c1cnc(NC2CCN(S(C)(=O)=O)CC2)nc1N | 0.33 | – | 0.3 | 7.07 | 0.27 | 0.02 |
| CCc1cnn2c(NCc3ccc[n+]([O-])c3)cc(N3CCCCC3CCO)nc12 (centres undefined) | 0.22 | – | 1.31 | 7.6 | 1.41 | -0.54 |
| CCc1ccc(N(CC(C)C)S(=O)(=O)c2ccc(OCC3CCOCC3)c(CO)c2)cc1 | -3.79 | 0.33 | 0.71 | 0 | 0.2 | -8.48 |
| O=C(NC1CCNCC1)c1n[nH]cc1NC(=O)c1c(Cl)cccc1Cl | 0.36 | – | 0.04 | 11.4 | -0.04 | -1.05 |
| NS(=O)(=O)c1ccc(Nc2nc(OCC3CCCCC3)c3nc[nH]c3n2)cc1 | 5.71 | – | 0.51 | 5.83 | 2.65 | 7.68 |
| C[C@H](NC(=O)c1cc(Cl)ccc1Oc1ccc(F)cc1)c1ccc(C(=O)O)cc1 | -0.11 | 0.27 | -2.45 | 0.51 | 0.18 | -0.14 |
